This passage reports outcome results from PubChem BioAssay AID540335 (Broad Institute, 2011).

Hit rate of the full screen: of about 1,300 compounds, about 270 (21%) were called active.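 How the source made its calls: active means dose-dependent rise or fall in viability, either side of zero, with half-maximal concentration at or below a set limit; inconclusive means flat curve at 30 to 70% viability loss, or poor fit; inactive means flat within 30% either way, or potency beyond limit.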 A selection follows. Where a call stands in place of a potency, no number is given. Potency and affinity values are given separately.

This assay in a line: proliferation inhibition in MITF-low A375 cells – cell-based, cherry-pick samples, set 2, counter-screen for MITF modulator project, dose response (AID 540335).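 Further: A375 human melanoma cells which do not depend on MITF.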 Particulars: CellTiter-Glo ATP luminescence, 24 h; series mostly up to 35 µM. On the technique in general: Counterscreens check selectivity or assay interference.
In the case of `CS(=O)(=O)c1ccc(C(=O)OCC(=O)NCc2cccs2)cc1[N+](=O)[O-]`, the molecule was called inactive.

On to `Cn1cccc1C(=O)NC(=O)COC(=O)c1ccc(S(C)(=O)=O)c([N+](=O)[O-])c1`, for which the molecule was called inactive.

For the molecule `O=C(CCl)N1N=C(c2ccco2)CC1c1cccs1` (configuration not stated), the call was inactive.

As for `CC(C)C(=O)N1CCN(c2ccc(NC(=O)c3ccc([N+](=O)[O-])o3)cc2Cl)CC1`, the molecule was classed as inactive.

On to `CCCCC[n+]1ccn(C2=C([O-])c3ccccc3C(=O)/C2=N\S(=O)(=O)c2ccccc2)c1`, for which the outcome was inactive.

Regarding `O=C(Nc1ccc2c(c1)OCCO2)c1coc2ccccc2c1=O`, the outcome was inactive.

For `COc1cc(CN2CCC(C(N)=O)CC2)ccc1OCc1ccccc1`, the molecule was called inactive.

For `COc1cc(CN2CCC(C(=O)NCCC(C)C)CC2)ccc1OCc1ccccc1`, the molecule was classed as inactive.

Regarding `CCN1CCc2c(sc(NC(=O)c3ccc(S(=O)(=O)N4CCCC4)cc3)c2C(=O)NC)C1`, the molecule was called inactive.

With `Cc1ccc(NC(=O)c2cc(N3C(=O)C=CC3=O)ccc2N2CCOCC2)cc1`, the result was inactive.

As to `O=C(Nc1ccc(S(=O)(=O)NC2=NCCCCC2)cc1)c1ccc([N+](=O)[O-])s1`, the call was inactive.

For the molecule `Cc1ccc2sc(N(CCCN(C)C)C(=O)c3ccc(S(=O)(=O)N(C)C4CCCCC4)cc3)nc2c1C`, the molecule was called inactive.

Regarding `Cc1ccc2nc(NC(=O)CCCC(=O)O)sc2c1`, the result was inactive.

Turning to `COc1ccc(S(=O)(=O)N2CCCCC2)cc1NC(=O)c1ccc([N+](=O)[O-])o1`, the result was inactive.

Turning to `Cn1c(SCC(=O)N/N=C/c2ccc([N+](=O)[O-])s2)nnc1-c1ccccc1`, the molecule was classed as inactive.

Take `CC(=O)OCCCNc1cc(Sc2ccc(Cl)cc2)c2nonc2c1[N+](=O)[O-]`: the outcome was inactive.

As for `CCN1CCCC1CNC(=O)c1ccc2c(c1)NC(=O)/C(=C\c1ccc(C)cc1)S2` (configuration not stated), the molecule was classed as inactive.

On to `COc1cccc(/C=C2/Sc3ccc(C(=O)NCCN4CCCC4)cc3NC2=O)c1`, for which the result was inactive.

For the molecule `O=C1Nc2cc(C(=O)NCCN3CCCCCC3)ccc2S/C1=C\c1ccccc1`, the result was inactive.

`CCN1CCCC1CNC(=O)c1ccc2c(c1)NC(=O)/C(=C\c1ccc(OC)c(OC)c1)S2` (configuration not stated): the call was inactive.

For `COC(=O)[C@@H]1C[C@]2(OC(=O)c3ccccc3)C=CC(=O)C[C@@H]2N1C(=O)OCc1ccccc1`, the result was inactive.

Turning to `COc1ccccc1NS(=O)(=O)c1cccc(C(=O)N/N=C/c2ccc([N+](=O)[O-])o2)c1`, the molecule was called inactive.

On to `Cc1ccccc1OCC(=O)N/N=C/c1ccc([N+](=O)[O-])o1`, for which the call was inactive.

Turning to `O=C(COc1ccccc1)N/N=C/c1ccc([N+](=O)[O-])o1`, the call was inactive.

For `C=Cc1ncc(OC)c2c1[nH]c1ccccc12`, the molecule was called inactive.

`O=[N+]([O-])c1cccc2c(N3CCCC3)ccnc12`: the call was inactive.

With `CCN1CCN(c2ccc(NC(=O)c3ccc([N+](=O)[O-])o3)cc2Cl)CC1`, the molecule was classed as inactive.

Consider `O=C(C[n+]1cccc2ccccc21)c1ccc([N+](=O)[O-])cc1`, for which the molecule was called inactive.

Turning to `Cc1cc(C)n(-c2ccc(C(=O)Nc3ccc(C)c(S(=O)(=O)N4CCOCC4)c3)cc2)n1`, the molecule was called inactive.

On to `CS(=O)(=O)c1nc(-c2ccc(F)cc2)cc(C(F)(F)F)n1`, for which the molecule was classed as inactive.

With `CCn1c(/C=C/N(C)c2ccccc2)[n+](CC)c2ccc(Cl)cc21`, the molecule was classed as inactive.

Turning to `CCOC(=O)c1ccc2c(c1)n(CC)c(/C=C/N(C)c1ccccc1)[n+]2CC`, the outcome was inactive.

For the molecule `Oc1cc(NCCN2CCOCC2)cc2cccnc12`, the molecule was classed as inactive.

Turning to `O=C(N/N=C\c1cc(Br)ccc1O)c1ccc(S(=O)(=O)N2CCCCC2)cc1`, the result was inactive.

Regarding `O=C(N/N=C/c1cc(Cl)ccc1O)c1ccncc1`, the call was inactive.

For the molecule `O=C1c2cc(F)ccc2-n2c1nc1ccccc1c2=O`, the call was inactive.

As for `CCOC(=O)CSC1=NC(=O)/C(=C\c2ccc(Cl)cc2)S1`, the result was inactive.

`O=C(N/N=C/c1ccc(F)cc1)c1c(O)c2ccccc2[nH]c1=O`: the outcome was inactive.

For the molecule `O=C1/C(=C/c2ccccc2[N+](=O)[O-])COc2ccccc21`, the molecule was called inactive.

Regarding `Cc1ccc(-c2cn(-c3ccc(SC(F)F)cc3)c3[n+]2CCC3)cc1`, the call was inactive.

In the case of `O=c1c(Cl)c2oc3ccccc3nc-2c2ccccc12`, the molecule was classed as inactive.

With `COc1cccc(-c2nnc3n2N=C(C(C)(C)C)CS3)c1`, the molecule was classed as inactive.

For `O=C(CCl)Nc1ccc(-c2ccccc2)cc1`, the molecule was called inactive.

In the case of `CS(=O)(=O)c1ccc2nc(NC(=O)c3ccccc3)sc2c1`, the molecule was called inactive.

On to `COc1ccc(S(=O)(=O)N(C(C)=O)c2ccc(OC(C)=O)c3ccccc23)cc1[N+](=O)[O-]`, for which the call was inactive.

In the case of `CC1=C/C(=N\NC(=S)Nc2cccnc2)CC(C)(C)C1`, the molecule was classed as inactive.

For the molecule `O=C(CCl)Nc1cccc(-c2cnc3ccccc3n2)c1`, the call was inactive.

In the case of `Nc1nc2ccccc2n1/N=C/c1ccc([N+](=O)[O-])s1`, the outcome was inactive.

In the case of `CC1CN(C(=O)CCC(=O)NCCCN2CCC(Cc3ccccc3)CC2)c2cc(Cl)ccc2O1` (configuration not stated), the outcome was inactive.

Consider `Clc1ccc(-c2c[n+](Cc3cccc(Cl)c3)c3n2CCC3)cc1`, for which the call was inactive.

With `COc1ccc(/C=C2\Sc3ccc(C(=O)NCCN4CCCCCC4)cc3N(C)C2=O)cc1`, the call was inactive.

As for `COc1ccc(C(=O)NCCSc2ccccc2C)cc1`, the molecule was called inactive.

On to `Nc1c(N(CCC2=CCCCC2)C(=O)COc2ccc([N+](=O)[O-])cc2)c(=O)[nH]c(=O)n1Cc1ccccc1`, for which the molecule was called inactive.

In the case of `CN1CCN(c2ccc(NC(=O)c3ccc([N+](=O)[O-])o3)cc2Cl)CC1`, the molecule was called inactive.

In the case of `CN1CCN(c2ccccc2NC(=O)c2ccc([N+](=O)[O-])o2)CC1`, the result was inactive.

Turning to `CC(=O)SC(C[N+](=O)[O-])c1cn(C(C)=O)c2ccccc12` (configuration not stated), the call was inactive.

In the case of `CC(C)(C)C(=O)Cn1ncc(Cl)c(Cl)c1=O`, the outcome was inactive.

For the molecule `C=C1C(=O)O[C@@]23[C@H]1CC[C@@H](C)[C@@H]2CC[C@@]1(C)O[C@@H]31`, the call was inactive.

With `CCCC(=O)N1CCN(c2ccc(NC(=O)c3ccc([N+](=O)[O-])o3)cc2)CC1`, the molecule was called inactive.

On to `CCN(CC)CCNC(=O)c1ccc(NC(=O)c2cccc(S(=O)(=O)N3c4ccccc4CC3C)c2)cc1` (configuration not stated), for which the molecule was called inactive.

Take `O=C(/C=C/c1ccc(Cl)c([N+](=O)[O-])c1)c1ccc(O)cc1`: the molecule was classed as inactive.

Turning to `O=C(Nc1ccc(N2CCN(C(=O)c3ccc(Cl)cc3)CC2)cc1)c1ccc([N+](=O)[O-])o1`, the molecule was classed as inactive.

As to `O=C(N/N=C/c1ccc([N+](=O)[O-])s1)c1ccccc1Br`, the result was inactive.

Turning to `COc1cc(NC(=O)c2ccc([N+](=O)[O-])o2)ccc1NC(=O)c1cccs1`, the result was inactive.

In the case of `CN(C(=O)/C=C/c1ccc([N+](=O)[O-])s1)c1ccccc1`, the molecule was classed as inactive.

Regarding `Cc1scc(C(=O)N/N=C/c2ccc([N+](=O)[O-])o2)c1C`, the outcome was inactive.

For `CCCCCCN1C=CC(=C2C(=O)c3ccccc3C2=O)C=C1`, the molecule was classed as inactive.

Consider `O=C1CN(C(=O)Cn2ncc(Cl)c(Cl)c2=O)c2ccccc2N1`, for which the molecule was called inactive.

For `Cc1ccc(C(=O)N/N=C/c2ccc([N+](=O)[O-])s2)cc1`, the molecule was classed as inactive.

As for `Cc1ccc(C)c(C(=O)Cn2ncc(Cl)c(Cl)c2=O)c1`, the molecule was classed as inactive.

Consider `C=CCNc1nc(-c2ccccn2)nnc1-c1ccccc1`, for which the result was inactive.

In the case of `Clc1cccc(-c2nc(-c3ccccn3)no2)c1`, the outcome was inactive.

Regarding `O=C(Nc1ccc(S(=O)(=O)N2CCCCCC2)cc1)c1[nH]ncc1[N+](=O)[O-]`, the outcome was inactive.

Take `O=C(O)c1ccc(N/N=C/c2ccc(OC(=O)c3cccc(Cl)c3)cc2)cc1`: the result was inactive.

Consider `CC(C)CC(=O)NC(c1cccs1)c1ccc2cccnc2c1O` (configuration not stated), for which the result was inactive.

On to `O=C(CCl)Nc1ccc(Sc2ccc(NC(=O)CCl)cc2)cc1`, for which the call was inactive.

As for `COc1ccccc1-c1nc(-c2ccc(C)nc2OC)no1`, the call was inactive.

With `COc1ccccc1-c1nnc(-c2ccc(C)cc2)o1`, the molecule was classed as inactive.

In the case of `Cn1c(SC2=CS(=O)(=O)c3ccccc32)nc2ccccc21`, the result was inactive.

Turning to `CCN1CCc2c(sc(NC(=O)c3ccc(S(=O)(=O)N4CCCCCC4)cc3)c2C(=O)NC)C1`, the molecule was classed as inactive.

With `CC1(C)CC(NC(=O)c2ccc(Cl)c(S(=O)(=O)N(Cc3ccccc3)c3ccccc3)c2)CC(C)(C)N1`, the molecule was called inactive.

With `C#CC(=O)N(c1ccc(OC)cc1OC)C(C(=O)NC1CCCC1)c1cccs1` (configuration not stated), the molecule was classed as inactive.

For the molecule `COc1ccc(C(C(=O)NC2CCCCC2)N(C(=O)CCl)c2ccc(OC)cc2)cc1` (configuration not stated), the molecule was called inactive.

On to `C(#Cc1ccccc1)C[N+]1(CC#Cc2cccc3ccccc23)CCCC1`, for which the outcome was inactive.

As to `CCOc1ccc2nc(C)cc(Nc3cccc([N+](=O)[O-])c3)c2c1`, the molecule was called inactive.

Regarding `CC(=O)OCCNc1cc(Sc2nc3ccccc3[nH]2)c2nonc2c1[N+](=O)[O-]`, the call was inactive.

For `O=C(Nc1cc(-c2nc3ncccc3o2)ccc1Cl)c1ccc([N+](=O)[O-])o1`, the molecule was classed as inactive.

With `O=C(O)c1cccc(N/N=C/c2ccc(OC(F)(F)F)cc2)c1`, the call was inactive.

Consider `O=C(Cn1ncc(Cl)c(Cl)c1=O)NCC1CCCCC1`, for which the result was inactive.

For the molecule `COc1ccc(C(=O)/C=C(\C)Nc2ccc3c(c2)OCO3)cc1`, the molecule was called inactive.

Take `O=C(CSc1ccccn1)c1ccc2c(c1)OCO2`: the outcome was inactive.

With `Cc1cc(C(=O)CN2C(=O)c3ccccc3S2(=O)=O)c(C)n1-c1ccccc1`, the result was inactive.

As for `Cc1cccnc1NC(=O)NC(=O)c1ccc(C(C)(C)C)s1`, the result was inactive.

With `COc1ccc(CCn2c(=S)[nH]c3cc(C(=O)NCc4ccco4)ccc3c2=O)cc1OC`, the call was inactive.

`Cc1cc(C)c2sc(N(CCCN(C)C)C(=O)COc3ccc(Cl)cc3)nc2c1`: the outcome was inactive.

On to `CN(C)CCCNc1nc2sc3c(c2c(=O)n1CCc1ccccc1)CCCCC3`, for which the outcome was inactive.

As to `COc1ccc(-n2cc(-c3ccc(C)cc3)[n+]3c2SCC3)cc1`, the call was inactive.

For `O=C(NCC1CCCCC1)C1(CC2CC(c3cccc(Br)c3)=NO2)CCNCC1` (configuration not stated), the molecule was classed as inactive.

In the case of `Cc1ccc(C(C)C)c(OCc2nn(CC(=O)c3ccc(Cl)cc3)c3[n+]2CCCCC3)c1`, the molecule was classed as inactive.

`CCOC(=O)N1C(=O)[C@@](CC)(c2ccccc2)N1C(=O)OCC`: the result was inactive.

Consider `O=C(N/N=C/c1ccc([N+](=O)[O-])o1)c1ccccc1-n1cccc1`, for which the molecule was called inactive.

In the case of `COC(=O)C1=C(C)N(Cc2ccccc2)C(=NCC(C)C)N[C@H]1c1cccc(C(F)(F)F)c1`, the molecule was called inactive.
